Results taken from PubChem BioAssay AID2284384 (EPA ToxCast).
Inconclusive results are not listed. Active and inactive are the calls of the source. Rule for the calls: active = hit-call score of the fitted dose curve at least 0.9, where 1 is the maximum; inconclusive = response in the unintended direction; inactive = score below 0.9.

The compounds below were run against human Peroxisome Proliferator-activated Receptor alpha (PPARa), PPARA (gene 5465) (UniProt Q07869) (assay: ERF_US_NR_hPPARA: Eurofins (ERF) Nuclear Receptor (NR) Cell Based Protein-Protein Interaction LeadHunter Assay for human Peroxisome Proliferator-activated Receptor alpha (PPARa) Agonism).
Procedure: ERF_US_NR_hPPARA is a cell-based, single-readout assay that uses extracted gene-proteins […]. Measurements were taken 5 hours after chemical dosing in a 384-well plate. See PPARalpha Human NHR Cell Based Agonist Protein-Protein Interaction Assay, DiscoverX.ERF_US_NR_hPPARA is an assay component calculated from theERF_US_NR_hPPARA assay. It is designed to measure radioligand binding using a type of binding reporter as detected by scintillation counting with radiometry technology.Data from the assay component ERF_US_NR_hPPARA was analyzed at the assay endpoint, ERF_US_NR_hPPARA, in the positive analysis fitting direction relative to DMSO as the negative control and baseline of activity. Using a type of binding reporter, gain-of-signal activity can be used to understand changes in binding as they relate to gene PPARA. To generalize the intended target to other relatable targets, this assay endpoint is annotated to the nuclear receptor intended target family, where the subfamily is non-steroidal.
Cells were seeded in a total volume of 20 uL into white walled, 384-well microplates and incubated at 37C overnight prior to testing.Briefly, intermediate dilution of sample stocks was performed to generate 5X sample in assay buffer. 5 uL of 5X sample was added to cells and incubated at 37C for 300 minutes. Final assay vehicle concentration was 1%. The results are expressed as a percent efficacy of the control ligand.

Sequence of human Peroxisome Proliferator-activated Receptor alpha (PPARa), PPARA (gene 5465) (Q07869 whole entry, looked up): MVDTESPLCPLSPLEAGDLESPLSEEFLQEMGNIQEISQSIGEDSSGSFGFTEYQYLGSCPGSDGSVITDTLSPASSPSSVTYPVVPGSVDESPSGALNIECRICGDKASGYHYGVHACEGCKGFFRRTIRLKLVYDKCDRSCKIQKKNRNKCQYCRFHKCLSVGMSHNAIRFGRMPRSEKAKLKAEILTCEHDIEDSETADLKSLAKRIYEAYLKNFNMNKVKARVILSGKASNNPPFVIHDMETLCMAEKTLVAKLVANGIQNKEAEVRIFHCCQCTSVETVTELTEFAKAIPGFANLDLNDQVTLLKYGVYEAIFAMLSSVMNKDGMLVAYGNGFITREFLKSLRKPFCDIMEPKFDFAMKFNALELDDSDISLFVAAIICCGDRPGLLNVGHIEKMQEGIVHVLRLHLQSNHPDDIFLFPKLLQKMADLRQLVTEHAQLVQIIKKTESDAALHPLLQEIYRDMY

SMILES | outcome | AC50
O=C(O)C(F)(F)C(F)(F)C(F)(F)C(F)(F)C(F)(F)C(F)(F)C(F)(F)F | inactive | –
O=C(O)C(F)(F)C(F)(F)C(F)(F)C(F)(F)C(F)(F)C(F)(F)C(F)F | inactive | –
O=S(=O)(O)C(F)(F)C(F)(F)C(F)(F)C(F)(F)C(F)(F)C(F)(F)C(F)(F)C(F)(F)F | inactive | –
CN(CCOc1ccc(CC2SC(=O)NC2=O)cc1)c1ccccn1 (centres undefined) | inactive | –
O=C(CC(=O)C(F)(F)C(F)(F)C(F)(F)F)c1cccs1 | – | 12.6 µM (active)
O=C(O)C(F)(F)OC(F)(F)C(F)(F)OC(F)(F)F | inactive | –
O=S(=O)(O)C(F)(F)C(F)(F)C(F)(F)C(F)(F)C(F)(F)C(F)(F)F | inactive | –
CC(C)(Oc1ccc(C(=O)c2ccc(Cl)cc2)cc1)C(=O)O | – | 50 µM (active)
O=C(O)C(F)(F)C(F)(F)C(F)(F)C(F)(F)C(F)(F)C(F)(F)C(F)(F)C(F)(F)Cl | inactive | –
